# Measured values reported in the supplement of paper PMC10849652.
# Targets with a hit are over-represented here; the source holds about 7,900 in all. About 0.6% of all pairs of compound and target were hits. A number with no mark means an inactive call.
# What was measured:
# Experiment in all cases: log2 fold change, soluble protein after heating vs DMSO (PISA); higher = thermal stabilisation; K562 cells, 10 uM, 30 min; active = over 0.2 and 3.5 SD of the protein, either way, in both replicates (recomputed)
# [1] = compound: Cc1ccc(NC(=O)c2ccc(CN3CC[C@H](N(C)C)C3)c(C(F)(F)F)c2)cc1Nc1nccc(-c2cncnc2)n1 [bafetinib]
# How it was run: (§1)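 Quantification of soluble protein used TMTpro 16plex LC-MS/MS, with channel sums equalised. Samples were the supernatant after 21,000xg for 90 min of pooled aliquots from K562 cells (2×10^6 cells/mL) treated with 10 μM compound for 30 min, heated for 3 min over 48°C-58°C, and extracted in PBS with 0.5% NP-40 at 4°C. Values, from duplicates, describe thermal stability against control samples on a log2 fold-change scale.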
# [2] = compound: Cc1cccc(CC(=O)N2CCc3c2ccc(-c2cn(C)c4ncnc(N)c24)c3F)n1
# How it was run: as §1
# [3] = compound: Cc1cn(-c2cc(NC(=O)c3ccc(C)c(Nc4nccc(-c5cccnc5)n4)c3)cc(C(F)(F)F)c2)cn1 [nilotinib]
# How it was run: as §1
# [4] = compound: Cc1nc(Nc2n[nH]c3c2CN(C(=O)N[C@H](CN(C)C)c2ccccc2)C3(C)C)c2sccc2n1
# How it was run: as §1
# [5] = compound: Cc1nc(Nc2ncc(C(=O)Nc3c(C)cccc3Cl)s2)cc(N2CCN(CCO)CC2)n1 [dasatinib]
# How it was run: as §1
# [6] = compound: Cc1ncc(-c2ccnc(Nc3ccc(S(C)(=O)=O)cc3)n2)n1C(C)C
# How it was run: as §1
# [7] = compound: Cn1cc(-c2ccc3c(c2)CCN3C(=O)Cc2cccc(C(F)(F)F)c2)c2c(N)ncnc21
# How it was run: as §1
# [8] = compound: Cn1cc(-c2ccc3nnc(C(F)(F)c4ccc5ncccc5c4)n3n2)cn1
# How it was run: as §1
# [9] = compound: Cn1cncc1[C@@](N)(c1ccc(Cl)cc1)c1ccc2c(c1)c(-c1cccc(Cl)c1)cc(=O)n2C [tipifarnib]
# How it was run: as §1
# [10] = compound: FC(F)(F)c1ccc(/C=C/c2nc(COc3ccc(CCCCn4ccnn4)cc3)co2)cc1 [mubritinib]
# How it was run: as §1
# Sequence of UniProt Q15172 (Q15172 whole entry, looked up): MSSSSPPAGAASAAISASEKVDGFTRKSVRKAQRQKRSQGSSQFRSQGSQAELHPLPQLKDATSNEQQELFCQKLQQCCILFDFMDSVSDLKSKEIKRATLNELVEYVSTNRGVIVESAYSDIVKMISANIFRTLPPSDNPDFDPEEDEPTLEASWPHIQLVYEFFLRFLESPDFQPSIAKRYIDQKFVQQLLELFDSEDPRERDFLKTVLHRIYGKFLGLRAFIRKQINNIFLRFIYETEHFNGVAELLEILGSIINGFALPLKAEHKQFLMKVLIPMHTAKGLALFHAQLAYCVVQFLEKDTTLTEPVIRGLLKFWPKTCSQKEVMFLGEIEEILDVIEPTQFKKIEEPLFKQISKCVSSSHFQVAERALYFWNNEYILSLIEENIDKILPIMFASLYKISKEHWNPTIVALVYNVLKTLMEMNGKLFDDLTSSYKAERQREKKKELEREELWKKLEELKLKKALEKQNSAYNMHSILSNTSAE
# Sequence of UniProt Q96KB5 (Q96KB5 whole entry, looked up): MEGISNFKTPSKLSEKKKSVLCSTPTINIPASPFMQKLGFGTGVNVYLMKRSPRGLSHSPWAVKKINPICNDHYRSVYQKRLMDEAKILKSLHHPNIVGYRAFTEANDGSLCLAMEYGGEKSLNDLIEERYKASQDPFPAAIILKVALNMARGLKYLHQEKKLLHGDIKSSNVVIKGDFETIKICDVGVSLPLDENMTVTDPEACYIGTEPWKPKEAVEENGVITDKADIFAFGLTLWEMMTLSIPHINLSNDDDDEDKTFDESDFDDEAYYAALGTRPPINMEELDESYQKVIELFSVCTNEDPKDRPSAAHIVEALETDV
# Sequence of UniProt O15305 (O15305 whole entry, looked up): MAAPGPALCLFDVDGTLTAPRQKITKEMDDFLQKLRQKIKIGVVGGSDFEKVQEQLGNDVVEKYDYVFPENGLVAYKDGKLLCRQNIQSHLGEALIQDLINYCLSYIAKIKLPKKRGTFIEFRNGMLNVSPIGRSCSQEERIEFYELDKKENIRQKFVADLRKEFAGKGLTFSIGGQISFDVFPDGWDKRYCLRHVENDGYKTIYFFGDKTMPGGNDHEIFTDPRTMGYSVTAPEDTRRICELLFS
# Sequence of UniProt P11216 (P11216 whole entry, looked up): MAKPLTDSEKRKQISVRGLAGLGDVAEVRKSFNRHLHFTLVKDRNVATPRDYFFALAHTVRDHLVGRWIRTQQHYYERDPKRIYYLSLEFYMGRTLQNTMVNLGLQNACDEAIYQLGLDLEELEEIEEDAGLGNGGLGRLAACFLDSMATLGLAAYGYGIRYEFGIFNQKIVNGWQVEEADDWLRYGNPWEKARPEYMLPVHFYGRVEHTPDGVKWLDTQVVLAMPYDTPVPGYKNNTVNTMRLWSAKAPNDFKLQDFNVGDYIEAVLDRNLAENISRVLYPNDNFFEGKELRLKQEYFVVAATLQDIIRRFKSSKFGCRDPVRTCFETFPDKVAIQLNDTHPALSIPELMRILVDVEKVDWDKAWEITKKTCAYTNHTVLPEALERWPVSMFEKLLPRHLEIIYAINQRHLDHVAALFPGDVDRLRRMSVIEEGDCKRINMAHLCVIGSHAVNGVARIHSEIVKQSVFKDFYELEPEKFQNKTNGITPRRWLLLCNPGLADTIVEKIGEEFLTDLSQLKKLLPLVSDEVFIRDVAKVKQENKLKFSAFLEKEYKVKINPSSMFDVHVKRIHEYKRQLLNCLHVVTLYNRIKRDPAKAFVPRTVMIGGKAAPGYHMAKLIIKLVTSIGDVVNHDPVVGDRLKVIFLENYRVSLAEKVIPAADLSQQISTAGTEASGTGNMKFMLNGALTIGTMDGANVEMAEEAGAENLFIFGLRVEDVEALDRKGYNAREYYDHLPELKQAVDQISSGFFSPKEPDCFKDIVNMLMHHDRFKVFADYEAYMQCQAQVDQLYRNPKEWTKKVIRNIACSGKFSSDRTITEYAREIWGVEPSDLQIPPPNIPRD
# Sequence of UniProt Q14671 (Q14671 whole entry, looked up): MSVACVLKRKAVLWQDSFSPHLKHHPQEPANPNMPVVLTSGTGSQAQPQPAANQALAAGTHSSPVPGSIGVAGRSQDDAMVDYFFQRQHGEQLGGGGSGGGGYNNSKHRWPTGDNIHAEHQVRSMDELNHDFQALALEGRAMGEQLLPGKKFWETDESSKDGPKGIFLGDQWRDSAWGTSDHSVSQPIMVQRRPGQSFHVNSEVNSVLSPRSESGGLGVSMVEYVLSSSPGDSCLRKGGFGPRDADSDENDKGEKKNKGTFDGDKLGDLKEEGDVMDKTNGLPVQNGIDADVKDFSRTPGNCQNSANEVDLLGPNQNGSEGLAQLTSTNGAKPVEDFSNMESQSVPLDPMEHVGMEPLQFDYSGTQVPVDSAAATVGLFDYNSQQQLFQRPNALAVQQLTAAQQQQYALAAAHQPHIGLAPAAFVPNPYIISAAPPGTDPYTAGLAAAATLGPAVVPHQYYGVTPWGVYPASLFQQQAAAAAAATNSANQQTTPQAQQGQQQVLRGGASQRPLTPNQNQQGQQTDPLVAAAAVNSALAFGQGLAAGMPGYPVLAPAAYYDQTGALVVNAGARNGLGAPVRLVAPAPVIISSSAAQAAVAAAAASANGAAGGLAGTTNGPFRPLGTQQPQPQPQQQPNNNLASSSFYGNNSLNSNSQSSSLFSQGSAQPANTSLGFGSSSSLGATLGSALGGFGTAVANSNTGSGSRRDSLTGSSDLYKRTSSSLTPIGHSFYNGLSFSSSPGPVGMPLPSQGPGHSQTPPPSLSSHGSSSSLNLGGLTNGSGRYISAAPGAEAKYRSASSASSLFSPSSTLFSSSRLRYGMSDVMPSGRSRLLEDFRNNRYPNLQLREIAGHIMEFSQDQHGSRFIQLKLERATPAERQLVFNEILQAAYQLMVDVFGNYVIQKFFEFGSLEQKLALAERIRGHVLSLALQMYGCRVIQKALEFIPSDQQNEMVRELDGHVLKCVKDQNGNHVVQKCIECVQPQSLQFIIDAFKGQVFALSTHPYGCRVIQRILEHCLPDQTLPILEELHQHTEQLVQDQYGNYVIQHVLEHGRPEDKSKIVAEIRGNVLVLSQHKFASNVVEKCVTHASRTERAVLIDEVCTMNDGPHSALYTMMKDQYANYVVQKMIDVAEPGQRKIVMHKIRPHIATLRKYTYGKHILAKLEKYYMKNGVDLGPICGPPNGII
# Sequence of UniProt Q08752 (Q08752 whole entry, looked up): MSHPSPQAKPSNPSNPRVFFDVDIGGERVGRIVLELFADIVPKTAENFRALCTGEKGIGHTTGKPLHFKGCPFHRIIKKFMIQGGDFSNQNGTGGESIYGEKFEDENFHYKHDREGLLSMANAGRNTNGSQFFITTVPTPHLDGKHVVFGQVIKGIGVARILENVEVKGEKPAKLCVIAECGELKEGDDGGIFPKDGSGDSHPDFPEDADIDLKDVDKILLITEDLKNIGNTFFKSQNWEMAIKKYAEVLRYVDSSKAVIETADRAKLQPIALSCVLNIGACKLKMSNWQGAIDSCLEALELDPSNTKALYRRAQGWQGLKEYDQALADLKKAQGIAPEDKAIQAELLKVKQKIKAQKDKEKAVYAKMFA
# Sequence of UniProt P48426 (P48426 whole entry, looked up): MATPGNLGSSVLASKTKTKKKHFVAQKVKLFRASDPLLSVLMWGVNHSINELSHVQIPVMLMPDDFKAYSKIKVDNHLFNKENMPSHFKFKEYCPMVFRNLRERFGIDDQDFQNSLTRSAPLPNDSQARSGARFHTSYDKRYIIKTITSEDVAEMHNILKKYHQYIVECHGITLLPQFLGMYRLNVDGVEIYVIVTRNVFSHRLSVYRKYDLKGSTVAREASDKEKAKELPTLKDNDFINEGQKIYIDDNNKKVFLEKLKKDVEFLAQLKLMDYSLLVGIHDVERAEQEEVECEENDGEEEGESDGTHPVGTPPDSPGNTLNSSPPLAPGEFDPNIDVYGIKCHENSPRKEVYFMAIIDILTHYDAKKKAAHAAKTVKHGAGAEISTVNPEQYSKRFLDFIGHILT
# Sequence of UniProt Q9NR22 (Q9NR22 whole entry, looked up): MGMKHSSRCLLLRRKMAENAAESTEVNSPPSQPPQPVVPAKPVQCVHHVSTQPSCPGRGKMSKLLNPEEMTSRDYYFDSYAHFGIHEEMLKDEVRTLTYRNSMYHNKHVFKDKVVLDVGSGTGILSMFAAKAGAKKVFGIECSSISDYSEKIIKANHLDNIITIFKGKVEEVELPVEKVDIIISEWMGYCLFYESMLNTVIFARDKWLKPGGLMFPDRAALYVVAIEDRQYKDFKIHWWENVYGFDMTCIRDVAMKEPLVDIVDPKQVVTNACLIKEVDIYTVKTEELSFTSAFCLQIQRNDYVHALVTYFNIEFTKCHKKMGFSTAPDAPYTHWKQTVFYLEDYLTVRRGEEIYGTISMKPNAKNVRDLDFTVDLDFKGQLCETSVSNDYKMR
# Sequence of UniProt Q9H5K3 (Q9H5K3 whole entry, looked up): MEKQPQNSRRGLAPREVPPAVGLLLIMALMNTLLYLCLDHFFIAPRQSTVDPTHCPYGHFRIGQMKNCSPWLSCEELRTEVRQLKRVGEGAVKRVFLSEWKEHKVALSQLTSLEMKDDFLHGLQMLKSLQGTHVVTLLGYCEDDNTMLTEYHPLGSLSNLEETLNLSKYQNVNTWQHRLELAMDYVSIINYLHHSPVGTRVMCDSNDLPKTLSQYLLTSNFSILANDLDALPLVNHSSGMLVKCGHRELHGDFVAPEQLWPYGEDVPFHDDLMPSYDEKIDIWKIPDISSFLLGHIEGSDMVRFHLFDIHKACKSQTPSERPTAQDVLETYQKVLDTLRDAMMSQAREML
# Sequence of UniProt P06454 (P06454 whole entry, looked up): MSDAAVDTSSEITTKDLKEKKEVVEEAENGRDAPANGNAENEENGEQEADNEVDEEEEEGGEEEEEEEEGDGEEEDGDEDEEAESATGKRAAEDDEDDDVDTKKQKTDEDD
# Sequence of UniProt Q9UKL6 (Q9UKL6 whole entry, looked up): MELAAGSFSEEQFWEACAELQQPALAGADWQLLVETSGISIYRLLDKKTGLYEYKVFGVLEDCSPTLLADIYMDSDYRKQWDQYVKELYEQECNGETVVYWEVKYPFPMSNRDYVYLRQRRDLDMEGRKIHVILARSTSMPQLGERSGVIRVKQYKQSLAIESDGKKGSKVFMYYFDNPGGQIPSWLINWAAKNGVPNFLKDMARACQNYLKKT
Target,log2 fold change [1],log2 fold change [2],log2 fold change [3],log2 fold change [4],log2 fold change [5],log2 fold change [6],log2 fold change [7],log2 fold change [8],log2 fold change [9],log2 fold change [10]
POLA1 (UniProt P09884),0.021,0.021,-0.043,-0.033,-0.173,0.01,0.019,0.014,-0.091,0.064
PUM1 isoform 3 (UniProt Q14671),-0.062,0.006,-0.047,-0.066,-0.044,-0.014,0.01,0,-0.015,0.007
PYGB (UniProt P11216),-0.317 (active),0,-0.358 (active),0.02,-0.042,-0.032,0.026,-0.007,0.035,0.014
PPP2R5A (UniProt Q15172),-0.008,0.027,-0.075,-0.039,-0.205,0.006,0.032,0.006,-0.179,0.012
PRKCG (UniProt P05129),-0.012,0.067,0.019,-0.385,0.022,0.018,0.015,-0.132,-0.095,0.047
POLR2K (UniProt P53803),-0.052,-0.057,-0.021,0.029,0.081,0.089,0.006,0.019,-0.036,-0.008
PKM (UniProt P14618),-0.023,-0.012,-0.011,-0.004,0.024,-0.009,0.015,0.006,0.005,0.035
PBK (UniProt Q96KB5),0.064,0.064,-0.053,-0.152,-0.084,0.078,-0.004,0.059,-0.067,-0.06
PSMD7 (UniProt P51665),0.075,0.009,0.014,0.065,0.054,-0.033,-0.116,-0.01,0.079,0.019
PLEKHM2 (UniProt Q8IWE5),-0.09,-0.024,-0.054,-0.002,-0.072,-0.077,0.001,-0.08,-0.028,0.096
POMK (UniProt Q9H5K3),-0.057,0.067,-0.032,-0.029,-0.05,0.016,0,0.034,-0.044,-0.126
PIP4K2A (UniProt P48426),0.283,0.103,0.077,0.065,0.048,0.588 (active),0.037,0.181,-0.081,-0.06
PIK3R1 (UniProt P27986),-0.061,0.029,-0.074,0.015,-0.117,0.108,0.009,-0.013,-0.026,0.017
POLR2E (UniProt P19388),0.055,-0.03,-0.007,0.112,0.025,0.306,-0.056,0.005,-0.088,0.023
PRKD2 isoform 3 (UniProt Q9BZL6),-0.16,0.045,-0.204,-0.698 (active),-0.139,-0.145,0.057,0.045,-0.123,0.099
PRKCQ (UniProt Q04759),-0.027,0.024,-0.051,-0.821 (active),-0.171,0.003,0.069,0.031,-0.134,0.12
PPID (UniProt Q08752),0.015,0.075,-0.113,-0.13,-0.206,0.062,0.023,0.076,-0.148,-0.005
PRUNE1 (UniProt Q86TP1),-0.037,0.045,-0.051,-0.054,-0.178,0.082,-0.045,-0.045,-0.122,-0.056
PDLIM7 (UniProt Q9NR12),-0.01,0.107,0,-0.078,-0.036,-0.01,0.006,-0.048,-0.091,-0.042
POLD3 (UniProt Q15054),0.846,0.058,-0.014,-0.052,-0.068,0.096,0.028,0.044,-0.01,0.024
PRMT3 (UniProt O60678),0.048,0.034,-0.155,0.011,-0.153,-0.02,-0.044,-0.004,-0.126,0.081
PCNT (UniProt O95613),-0.227,-0.324,-0.117,0.045,0.085,-0.002,-0.076,0.107,0.127,-0.004
PPP2R5C isoform 4 (UniProt Q13362),-0.032,-0.019,-0.05,-0.025,-0.058,-0.008,0.037,0.052,-0.093,0.095
PTMA (UniProt P06454),-0.076,-0.047,0.023,0.001,-0.01,-0.031,0.177,-0.147,-0.02,0.109
PARN (UniProt O95453),-0.104,0.019,-0.018,-0.073,-0.182,-0.011,-0.003,0.018,-0.01,0.076
PMM2 (UniProt O15305),-0.098,0.003,-0.291 (active),-0.054,-0.018,-0.015,0.035,0.013,0.018,0.028
PRKCD (UniProt Q05655),-0.028,-0.007,0.033,-0.261 (active),-0.049,-0.021,0.027,0.102,0.008,0.08
PKN1 isoform 2 (UniProt Q16512),-0.006,0.038,-0.044,-0.705 (active),-0.154,-0.019,-0.02,-0.008,-0.046,0.098
PRMT8 (UniProt Q9NR22),0.002,0.032,-0.036,0.048,-0.064,0.02,0.064,-0.066,-0.136,0.035
PCTP (UniProt Q9UKL6),-0.067,-0.004,-0.04,0.114,-0.024,-0.017,0.065,0.036,-0.104,0.063
